Test results taken from PubChem BioAssay (EPA / NIEHS).
Results filed as inconclusive are left out. The source made the active and inactive calls. How the source made its calls: active means hit-call score of the fitted dose curve at least 0.9, where 1 is the maximum; inconclusive means response in the unintended direction; inactive means score below 0.9.

How the values were obtained:
[1] = biological target: human CYP2C9, CYP2C9 (gene 1559) (UniProt P11712); test: NVS_ADME_hCYP2C9: NovaScreen (NVS) CYP450-related Enzyme Activity (ADME) Assay for human CYP2C9 (AID 2283108)
How it was run: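 Cell-free assay of recombinant human CYP2C9 produced in Sf9 cells, with enzyme activity read by fluorescence intensity 0.75 h after compound addition. Loss of signal versus an acetonitrile negative control indicates inhibition. Primary screen used 10 uM in duplicate; actives were retested in concentration series.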

[2] = biological target: human Phosphoinositide 3-kinase alpha (PI3Ka), PIK3CA (gene 5290) (UniProt P42336); test: NVS_ENZ_hPI3Ka: NovaScreen (NVS) Enzymatic Assay for human Phosphoinositide 3-kinase alpha (PI3Ka) (AID 2283196)
How it was run: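 Recombinant human PI3Kα with fluorescent substrate, 1 h, product separated by electrophoretic mobility shift; 25 uM duplicate screen, hits (e.g., 30% inhibition) retested singly up to 50 uM; loss of signal vs DMSO.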

[3] = biological target: sheep Cyclooxygenase-1 (Cox1), PTGS1 (gene 443551) (UniProt P05979); test: NVS_ENZ_oCOX1: NovaScreen (NVS) Enzymatic Assay for sheep Cyclooxygenase-1 (Cox1) (AID 2283239);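 further: actives reduce cyclooxygenase activity so potencies are for inhibitors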
How it was run: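 Colorimetric enzyme readout using sheep seminal-vesicle cyclooxygenase-1, measured 0.66 h post-dosing. Single-concentration duplicates at 25 uM first, then concentration series for actives, with DMSO as baseline and plate controls.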

[4] = biological target: human Caspase 5 (CASP5), CASP5 (gene 838) (UniProt P51878); test: NVS_ENZ_hCASP5: NovaScreen (NVS) Enzymatic Assay for human Caspase 5 (CASP5) (AID 2283137)
How it was run: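 Caspase 5 enzyme activity, detected as fluorescence signal loss, is measured in a biochemical format using E. coli-expressed protein. Reading occurs 2 hours post-dosing. Screening runs at 25 uM, with confirmed actives titrated to 50 uM maximum.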

[5] = biological target: human Dual Specificity Protein Phosphatase 3 (DUSP3), DUSP3 (gene 1845) (UniProt P51452); test: NVS_ENZ_hDUSP3: NovaScreen (NVS) Enzymatic Assay for human Dual Specificity Protein Phosphatase 3 (DUSP3) (AID 2283152);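 further: phosphatase activity of recombinant human DUSP3 on a fluorogenic substrate without cells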
How it was run: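 Cell-free fluorescence-intensity enzyme activity assay with recombinant protein and substrate; loss of signal fitted relative to DMSO baseline. Primary screen in duplicate at 25 uM, actives then run in concentration series; measured 0 h after dosing.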

[6] = biological target: human Ephrin type-A Receptor 1 (EphA1), EPHA1 (gene 2041) (UniProt P21709); test: NVS_ENZ_hEphA1: NovaScreen (NVS) Enzymatic Assay for human Ephrin type-A Receptor 1 (EphA1) (AID 2283158);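 further: activity is signal loss versus DMSO meaning EphA1 kinase inhibition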
How it was run: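 Fluorescent substrate conversion, resolved by mobility-shift separation, measured 1 hour post-dosing using recombinant enzyme; signal loss relative to DMSO baseline. Single-concentration duplicates at 25 uM preceded singleton concentration series topping at 50 uM.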

[7] = biological target: Cytochrome P450 3A4 (Homo sapiens) (UniProt P08684); test: NVS_ADME_hCYP3A4: NovaScreen (NVS) CYP450-related Enzyme Activity (ADME) Assay for human CYP3A4 (AID 2283110)
How it was run: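 Activity is derived from decreased fluorescence intensity relative to acetonitrile, measured 0.33 hour after dosing insect-cell-expressed CYP3A4 in a cell-free format. Screening used 10 uM in duplicate before concentration-response follow-up.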

[8] = biological target: human Matrix Metalloproteinase-9 (MMP9), MMP9 (gene 4318) (UniProt P14780); test: NVS_ENZ_hMMP9: NovaScreen (NVS) Enzymatic Assay for human Matrix Metalloproteinase-9 (MMP9) (AID 2283190);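 further: cell-free recombinant MMP9 protease activity read by fluorescent substrate signal; active means inhibition seen as loss of fluorescence signal versus DMSO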
How it was run: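 Cell-free recombinant MMP9 enzyme activity measured by fluorescence intensity 1 h after dosing. Primary screen in duplicate at 25 uM, actives followed in concentration series; loss of signal relative to DMSO.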

[9] = biological target: Cytochrome P450 2C19 (Homo sapiens) (UniProt P33261); test: NVS_ADME_hCYP2C19: NovaScreen (NVS) CYP450-related Enzyme Activity (ADME) Assay for human CYP2C19 (AID 2283113);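 on AC50: potency for inhibition seen as loss of fluorescent signal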
How it was run: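 Compounds first screened in duplicate at 10 uM, then confirmed in concentration series. Insect-cell-expressed human CYP2C19 turned over a fluorogenic substrate, and fluorescence was read after 1 h. Inhibition taken as signal loss relative to acetonitrile.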

[10] = biological target: human Sirtuin 3 (SIRT3), SIRT3 (gene 23410) (UniProt Q9NTG7); test: NVS_ENZ_hSIRT3: NovaScreen (NVS) Enzymatic Assay for human Sirtuin 3 (SIRT3) (AID 2283222)
How it was run: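 Cell-free enzyme assay with recombinant protein and fluorescent substrate, product separated by electrophoretic mobility shift; read 1 hour after dosing. Screened in duplicate at 25 uM, then singleton concentration-response up to 50 uM; loss of signal versus DMSO.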

[11] = biological target: human Beta-secretase (BACE), BACE1 (gene 23621) (UniProt P56817); test: NVS_ENZ_hBACE: NovaScreen (NVS) Enzymatic Assay for human Beta-secretase (BACE) (AID 2283140);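 further: hits are inhibitors that reduce fluorescent substrate signal versus DMSO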
How it was run: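 Enzyme activity of SF9-produced BACE1 is measured cell-free by fluorescence, 1 hour post dosing, normalised to DMSO. Screening used 25 uM in duplicate, with concentration-response follow-up for actives.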

[12] = biological target: human Phosphodiesterase 10 (PDE10), PDE10A (gene 10846) (UniProt Q9Y233); test: NVS_ENZ_hPDE10: NovaScreen (NVS) Enzymatic Assay for human Phosphodiesterase 10 (PDE10) (AID 2283195)
How it was run: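 Readout is fluorescence intensity following electrophoretic mobility-shift separation, 1 h after dosing of isolated PDE10A protein. Hits meeting a preset threshold at 25 uM went to concentration series (max 50 uM), analysed relative to DMSO.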

[13] = biological target: human Vascular Endothelial Growth Factor Receptor 1 (VEGFR1), FLT1 (gene 2321) (UniProt P17948); test: NVS_ENZ_hVEGFR1: NovaScreen (NVS) Enzymatic Assay for human Vascular Endothelial Growth Factor Receptor 1 (VEGFR1) (AID 2283226)
How it was run: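 Kinase activity of recombinant human VEGFR1 was read by fluorescence after electrophoretic separation of product from substrate, 1 h post-dosing; initial duplicate single-point testing at 25 uM, followed by concentration-series follow-up, with DMSO as baseline.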

[14] = biological target: human Phosphodiesterase 5 (PDE5), PDE5A (gene 8654) (UniProt O76074); test: NVS_ENZ_hPDE5: NovaScreen (NVS) Enzymatic Assay for human Phosphodiesterase 5 (PDE5) (AID 2283194)
How it was run: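 Screening began in duplicate at 25 uM, with actives taken into concentration-response. Enzyme activity of recombinant PDE5 toward its substrate was measured at 1 h by fluorescence mobility-shift detection, relative to DMSO controls.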

[15] = biological target: Mitogen-activated protein kinase 3 (Homo sapiens) (UniProt P27361); test: NVS_ENZ_hMAPK3: NovaScreen (NVS) Enzymatic Assay for human Mitogen-Activated Protein Kinase 3 (MAPK 3) (AID 2283177)
How it was run: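 Chemicals were first tested in duplicate at 25 uM, with hits re-run as concentration series (max 50 uM). Recombinant enzyme activity, measured 1 h post-dose in a cell-free format, was read by fluorescence/mobility shift relative to DMSO.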

[16] = biological target: human Vascular Endothelial Growth Factor Receptor 3 (VEGFR3), FLT4 (gene 2324) (UniProt P35916); test: NVS_ENZ_hVEGFR3: NovaScreen (NVS) Enzymatic Assay for human Vascular Endothelial Growth Factor Receptor 3 (VEGFR3) (AID 2283229)
How it was run: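 Chemicals first run in duplicate at 25 uM, with actives re-tested in concentration series to a top of 50 uM. Recombinant VEGFR3 activity measured after 1 h via fluorescence with mobility-shift product separation; inhibition fitted relative to DMSO.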

[17] = biological target: human Vascular Endothelial Growth Factor Receptor 2 (VEGFR2), KDR (gene 3791) (UniProt P35968); test: NVS_ENZ_hVEGFR2: NovaScreen (NVS) Enzymatic Assay for human Vascular Endothelial Growth Factor Receptor 2 (VEGFR2) (AID 2283230)
How it was run: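 Cell-free recombinant VEGFR2 kinase, fluorescent substrate with electrophoretic mobility-shift separation; read 1 h after dosing. Screened at 25 uM in duplicate, hits to concentration-response up to 50 uM; loss-of-signal versus DMSO.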

Sequence of human CYP2C9, CYP2C9 (gene 1559) (P11712 whole entry, looked up): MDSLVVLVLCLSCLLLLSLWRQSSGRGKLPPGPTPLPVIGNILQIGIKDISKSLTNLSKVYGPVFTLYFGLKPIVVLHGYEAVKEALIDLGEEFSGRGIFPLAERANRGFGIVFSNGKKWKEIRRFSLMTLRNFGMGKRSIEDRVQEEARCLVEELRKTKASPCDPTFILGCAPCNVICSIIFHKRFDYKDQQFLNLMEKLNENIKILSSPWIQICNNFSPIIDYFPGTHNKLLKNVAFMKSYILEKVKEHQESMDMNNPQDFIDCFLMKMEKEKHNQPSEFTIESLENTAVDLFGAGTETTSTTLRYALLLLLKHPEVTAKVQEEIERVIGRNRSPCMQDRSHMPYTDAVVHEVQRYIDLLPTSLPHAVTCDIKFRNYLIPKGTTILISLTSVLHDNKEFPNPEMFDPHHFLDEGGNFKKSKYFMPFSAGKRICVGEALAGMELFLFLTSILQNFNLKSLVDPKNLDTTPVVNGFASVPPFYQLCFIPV
Sequence of human Vascular Endothelial Growth Factor Receptor 1 (VEGFR1), FLT1 (gene 2321) (P17948 whole entry, looked up): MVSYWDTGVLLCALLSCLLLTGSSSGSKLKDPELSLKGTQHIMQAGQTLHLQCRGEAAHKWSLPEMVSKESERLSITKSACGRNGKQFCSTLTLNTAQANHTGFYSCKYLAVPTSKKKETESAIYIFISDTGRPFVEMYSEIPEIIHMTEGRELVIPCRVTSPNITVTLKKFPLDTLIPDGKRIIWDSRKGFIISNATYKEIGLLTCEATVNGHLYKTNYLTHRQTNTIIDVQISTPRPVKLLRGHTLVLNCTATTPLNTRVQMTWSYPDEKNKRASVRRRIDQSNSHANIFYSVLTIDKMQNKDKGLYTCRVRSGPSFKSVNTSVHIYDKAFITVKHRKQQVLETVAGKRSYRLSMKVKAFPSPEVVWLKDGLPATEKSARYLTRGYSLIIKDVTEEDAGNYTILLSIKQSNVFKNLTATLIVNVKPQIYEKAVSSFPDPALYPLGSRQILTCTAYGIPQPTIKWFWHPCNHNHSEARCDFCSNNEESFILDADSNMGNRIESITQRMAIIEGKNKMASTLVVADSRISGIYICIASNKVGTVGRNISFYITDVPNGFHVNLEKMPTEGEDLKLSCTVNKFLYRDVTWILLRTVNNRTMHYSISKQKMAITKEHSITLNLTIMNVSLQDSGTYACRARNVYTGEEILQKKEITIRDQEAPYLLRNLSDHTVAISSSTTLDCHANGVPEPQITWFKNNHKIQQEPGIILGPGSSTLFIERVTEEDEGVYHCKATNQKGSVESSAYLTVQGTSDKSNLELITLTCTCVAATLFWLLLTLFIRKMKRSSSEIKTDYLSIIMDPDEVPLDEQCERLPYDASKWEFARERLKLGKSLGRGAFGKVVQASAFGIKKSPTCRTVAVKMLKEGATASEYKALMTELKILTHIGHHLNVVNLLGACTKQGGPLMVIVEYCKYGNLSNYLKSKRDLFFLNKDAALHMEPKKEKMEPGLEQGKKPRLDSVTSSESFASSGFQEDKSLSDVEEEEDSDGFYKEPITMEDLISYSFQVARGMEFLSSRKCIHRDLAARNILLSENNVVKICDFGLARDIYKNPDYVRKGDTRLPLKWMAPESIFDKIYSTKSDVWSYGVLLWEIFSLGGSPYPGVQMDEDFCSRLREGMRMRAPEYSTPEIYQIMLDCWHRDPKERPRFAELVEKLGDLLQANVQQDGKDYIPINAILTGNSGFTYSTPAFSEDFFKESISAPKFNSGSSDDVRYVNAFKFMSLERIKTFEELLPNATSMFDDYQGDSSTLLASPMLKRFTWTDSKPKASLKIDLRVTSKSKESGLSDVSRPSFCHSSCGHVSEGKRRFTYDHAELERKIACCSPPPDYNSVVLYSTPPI
Sequence of human Dual Specificity Protein Phosphatase 3 (DUSP3), DUSP3 (gene 1845) (P51452 whole entry, looked up): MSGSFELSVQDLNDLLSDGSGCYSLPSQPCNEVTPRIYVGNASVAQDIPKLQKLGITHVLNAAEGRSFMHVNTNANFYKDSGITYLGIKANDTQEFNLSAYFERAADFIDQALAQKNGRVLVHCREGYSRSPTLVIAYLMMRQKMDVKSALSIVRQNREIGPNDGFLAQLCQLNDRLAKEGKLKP
Sequence of human Matrix Metalloproteinase-9 (MMP9), MMP9 (gene 4318) (P14780 whole entry, looked up): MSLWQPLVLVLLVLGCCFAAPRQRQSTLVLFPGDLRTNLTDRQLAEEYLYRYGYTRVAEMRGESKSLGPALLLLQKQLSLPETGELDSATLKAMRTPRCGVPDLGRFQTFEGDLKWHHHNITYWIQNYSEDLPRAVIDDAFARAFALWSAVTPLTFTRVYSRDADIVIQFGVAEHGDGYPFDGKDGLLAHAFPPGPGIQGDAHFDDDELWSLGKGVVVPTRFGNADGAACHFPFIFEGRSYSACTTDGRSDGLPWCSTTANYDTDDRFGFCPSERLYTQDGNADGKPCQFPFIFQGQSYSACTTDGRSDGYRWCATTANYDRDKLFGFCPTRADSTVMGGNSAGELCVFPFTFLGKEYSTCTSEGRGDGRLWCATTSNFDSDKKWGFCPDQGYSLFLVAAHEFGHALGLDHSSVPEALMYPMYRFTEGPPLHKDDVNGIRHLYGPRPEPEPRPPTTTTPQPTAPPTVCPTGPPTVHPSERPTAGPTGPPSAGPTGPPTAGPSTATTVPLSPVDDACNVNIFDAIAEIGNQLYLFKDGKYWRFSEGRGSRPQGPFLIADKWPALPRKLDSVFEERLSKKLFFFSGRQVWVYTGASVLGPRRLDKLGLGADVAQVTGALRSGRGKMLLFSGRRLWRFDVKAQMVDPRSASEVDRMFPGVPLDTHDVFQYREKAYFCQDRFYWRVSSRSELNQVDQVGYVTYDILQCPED
Sequence of human Phosphoinositide 3-kinase alpha (PI3Ka), PIK3CA (gene 5290) (P42336 whole entry, looked up): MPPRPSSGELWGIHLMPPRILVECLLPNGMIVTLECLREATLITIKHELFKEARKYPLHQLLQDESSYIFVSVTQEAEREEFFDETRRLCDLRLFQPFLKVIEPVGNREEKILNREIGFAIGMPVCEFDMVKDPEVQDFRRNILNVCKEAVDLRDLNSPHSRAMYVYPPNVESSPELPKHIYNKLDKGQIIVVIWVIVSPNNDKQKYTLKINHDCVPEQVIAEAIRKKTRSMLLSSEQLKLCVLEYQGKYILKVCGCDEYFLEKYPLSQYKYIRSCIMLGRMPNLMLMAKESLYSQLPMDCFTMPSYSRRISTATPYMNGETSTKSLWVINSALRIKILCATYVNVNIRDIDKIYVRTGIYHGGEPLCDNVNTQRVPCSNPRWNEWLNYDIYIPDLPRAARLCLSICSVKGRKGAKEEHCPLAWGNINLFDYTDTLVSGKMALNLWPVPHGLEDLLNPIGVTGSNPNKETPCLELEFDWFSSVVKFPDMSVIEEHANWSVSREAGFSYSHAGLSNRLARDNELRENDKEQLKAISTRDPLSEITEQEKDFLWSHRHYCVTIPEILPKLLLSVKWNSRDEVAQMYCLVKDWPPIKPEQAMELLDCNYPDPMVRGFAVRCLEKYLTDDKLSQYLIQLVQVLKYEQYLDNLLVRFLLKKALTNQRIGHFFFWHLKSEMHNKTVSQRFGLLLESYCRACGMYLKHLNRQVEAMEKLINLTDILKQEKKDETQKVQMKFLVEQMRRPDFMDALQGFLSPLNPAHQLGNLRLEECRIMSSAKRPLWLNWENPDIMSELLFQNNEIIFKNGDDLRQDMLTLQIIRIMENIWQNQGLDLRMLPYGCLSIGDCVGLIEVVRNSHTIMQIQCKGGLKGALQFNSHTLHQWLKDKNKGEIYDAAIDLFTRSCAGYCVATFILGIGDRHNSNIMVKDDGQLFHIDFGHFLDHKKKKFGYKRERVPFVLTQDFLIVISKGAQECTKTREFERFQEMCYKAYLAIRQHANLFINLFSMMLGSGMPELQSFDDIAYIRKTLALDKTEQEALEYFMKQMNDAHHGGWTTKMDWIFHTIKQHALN
Sequence of human Caspase 5 (CASP5), CASP5 (gene 838) (P51878 whole entry, looked up): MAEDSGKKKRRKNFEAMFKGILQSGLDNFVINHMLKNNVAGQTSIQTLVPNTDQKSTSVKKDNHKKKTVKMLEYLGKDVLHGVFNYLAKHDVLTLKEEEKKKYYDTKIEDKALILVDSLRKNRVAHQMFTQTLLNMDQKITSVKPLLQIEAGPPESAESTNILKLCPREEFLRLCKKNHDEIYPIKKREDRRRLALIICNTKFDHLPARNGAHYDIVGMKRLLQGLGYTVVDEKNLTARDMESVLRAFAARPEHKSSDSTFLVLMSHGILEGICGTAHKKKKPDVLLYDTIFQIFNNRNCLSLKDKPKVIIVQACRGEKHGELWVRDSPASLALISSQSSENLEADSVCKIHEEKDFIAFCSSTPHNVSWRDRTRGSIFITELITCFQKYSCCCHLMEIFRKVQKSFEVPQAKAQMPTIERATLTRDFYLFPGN
Sequence of sheep Cyclooxygenase-1 (Cox1), PTGS1 (gene 443551) (P05979 whole entry, looked up): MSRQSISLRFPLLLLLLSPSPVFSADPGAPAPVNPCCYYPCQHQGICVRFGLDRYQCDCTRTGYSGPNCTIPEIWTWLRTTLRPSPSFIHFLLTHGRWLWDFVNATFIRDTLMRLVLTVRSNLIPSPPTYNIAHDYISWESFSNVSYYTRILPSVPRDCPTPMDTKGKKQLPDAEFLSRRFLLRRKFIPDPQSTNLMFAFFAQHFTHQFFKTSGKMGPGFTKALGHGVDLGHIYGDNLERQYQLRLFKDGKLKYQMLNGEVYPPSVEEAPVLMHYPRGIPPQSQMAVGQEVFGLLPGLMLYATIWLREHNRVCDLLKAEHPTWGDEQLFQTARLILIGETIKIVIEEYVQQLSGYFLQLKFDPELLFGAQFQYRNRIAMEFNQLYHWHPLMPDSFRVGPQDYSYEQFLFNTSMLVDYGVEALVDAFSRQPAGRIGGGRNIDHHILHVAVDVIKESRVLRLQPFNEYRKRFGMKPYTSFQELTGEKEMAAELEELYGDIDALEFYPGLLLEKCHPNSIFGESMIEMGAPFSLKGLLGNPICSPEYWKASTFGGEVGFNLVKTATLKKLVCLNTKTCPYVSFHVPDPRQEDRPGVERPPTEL

## COc1cc(Cl)c(OC)cc1N
[1]
  outcome: inactive
[2]
  outcome: inactive
[3]
  AC50: 25 µM (active)

## CCCCCCCCCCCCCCCC(=O)OC/C=C(C)/C=C/C=C(C)/C=C/C1=C(C)CCCC1(C)C
[4]
  AC50: 5.57 µM (active)
[5]
  AC50: 25 µM (active)
[3]
  AC50: 42.8 µM (active)

## C=C(C)C(=O)OCCOCCOCCOCCOC(=O)C(=C)C
[6]
  AC50: 35.3 µM (active)

## CCCCOC(=O)CCCCCCCC(=O)OCCCC
[7]
  AC50: 3.8 µM (active)
[5]
  outcome: inactive

## NC(=S)NNC(N)=S
[5]
  AC50: 4.96 µM (active)
[8]
  AC50: 3.45 µM (active)
[2]
  outcome: inactive

## CSCCC=O
[9]
  AC50: 0.29 µM (active)
[8]
  AC50: 0.684 µM (active)

## O=C1OC[C@H](Cc2cccc(O)c2)[C@H]1Cc1cccc(O)c1
[9]
  AC50: 0.686 µM (active)
[8]
  AC50: 5.03 µM (active)

## c1ccc(Oc2ccccc2)cc1
[4]
  outcome: inactive
[8]
  outcome: inactive

## CS(=O)(=O)OCCCCOS(C)(=O)=O
[1]
  AC50: 16 µM (active)
[9]
  outcome: inactive
[10]
  outcome: inactive
[3]
  outcome: inactive

## CCCCCCOCCOCCO
[1]
  AC50: 0.238 µM (active)
[2]
  outcome: inactive

## Oc1c(Cl)cc(Cl)c(Cl)c1Cc1c(O)c(Cl)cc(Cl)c1Cl
[4]
  AC50: 2.9 µM (active)
[11]
  AC50: 1.21 µM (active)
[12]
  outcome: inactive
[2]
  AC50: 1.96 µM (active)
[13]
  AC50: 2.93 µM (active)
[3]
  AC50: 15.6 µM (active)

## CCCC[O][Al]([O]CCCC)[O]CCCC
[4]
  AC50: 0.138 µM (active)
[11]
  outcome: inactive

## CN(C)C(=S)SC(=S)N(C)C
[9]
  AC50: 1.03 µM (active)
[5]
  AC50: 0.326 µM (active)
[13]
  outcome: inactive

## C=C(C)[C@H]1CC=C(C)C(=O)C1
[1]
  AC50: 0.597 µM (active)
[12]
  outcome: inactive

## O=CN1CCOCC1
[12]
  outcome: inactive
[2]
  outcome: inactive

## CCC(C)=O
[8]
  AC50: 6.96 µM (active)

## CCOc1ccc(NC(=O)CC(C)=O)cc1
[6]
  outcome: inactive
[2]
  outcome: inactive

## CC=Cc1ccc(OCC)c(O)c1
[12]
  outcome: inactive

## COc1cccc(OC)c1O
[12]
  outcome: inactive

## CCCCC(CC)(CO)CO
[12]
  outcome: inactive

## c1ccc2[nH]cnc2c1
[8]
  AC50: 7.49 µM (active)
[3]
  outcome: inactive

## O=[N+]([O-])c1ccc(O)cc1C(F)(F)F
[14]
  outcome: inactive
[3]
  outcome: inactive

## CCCCSCCCC
[6]
  outcome: inactive
[12]
  AC50: 1 µM (active)

## C=CCCCCCCCCCC
[8]
  outcome: inactive

## C=CC(=O)OCCCC
[6]
  outcome: inactive
[12]
  AC50: 10.2 µM (active)
[2]
  AC50: 0.00235 µM (active)

## CC(=O)C1(C)CC2=C(CCCC2(C)C)CC1C (centres undefined)
[3]
  outcome: inactive

## CC(=O)Nc1ccc(C(=O)CCl)cc1
[13]
  AC50: 40.1 µM (active)
[3]
  outcome: inactive

## CC1(C)C2=CCCC(C)(C)[C@]23CC[C@H]1C3
[3]
  AC50: 16.4 µM (active)

## CC(=O)c1c(C)c([N+](=O)[O-])c(C(C)(C)C)c([N+](=O)[O-])c1C
[2]
  outcome: inactive

## OCCCCC(O)CO (centres undefined)
[6]
  AC50: 5.49 µM (active)
[12]
  AC50: 40.4 µM (active)
[2]
  AC50: 0.803 µM (active)

## C=C(C#N)C(=O)OCC
[8]
  AC50: 8.63 µM (active)

## [O-]n1ccccc1=S.[O-]n1ccccc1=S.[Zn+2]
[15]
  outcome: inactive
[13]
  outcome: inactive
[16]
  outcome: inactive
[17]
  outcome: inactive
[3]
  AC50: 5.57 µM (active)

## c1ccc(CCc2ccccc2)cc1
[3]
  outcome: inactive

## COC(C)(C)CC(C)=O
[2]
  outcome: inactive

## CCOC(=O)[C@@H](C)Oc1ccc(Oc2nc3ccc(Cl)cc3o2)cc1
[16]
  outcome: inactive
[3]
  outcome: inactive

## CN(C)C(=O)Nc1ccc(Oc2ccc(Cl)cc2)cc1
[3]
  AC50: 25 µM (active)

## O=C1OC(=O)c2c(Br)c(Br)c(Br)c(Br)c21
[12]
  outcome: inactive

## Cc1ccc(C)o1
[2]
  outcome: inactive

## O=[N+]([O-])c1cccc(Cl)c1
[12]
  AC50: 25 µM (active)
[13]
  outcome: inactive

## CS(=O)(=O)c1ccc(C2=C(c3ccccc3)C(=O)OC2)cc1
[12]
  outcome: inactive

## CCC1CCCCC1
[12]
  outcome: inactive

## COc1ccc(OC)c(N=Nc2c(O)ccc3ccccc23)c1
[12]
  AC50: 42.3 µM (active)

## CC(C)Nc1nc(N)nc(Cl)n1
[12]
  outcome: inactive

## CC(=O)CC(=O)Nc1ccccc1
[2]
  outcome: inactive

## CC(C)CC(C)CC(O)CC(C)C (centres undefined)
[8]
  AC50: 5.13 µM (active)
